For 13 compounds, Potency results are on record in PubChem BioAssay (NCATS).

Experiment [1] is described as follows: qHTS for Inhibitors of the Functional Ribonucleoprotein Complex (vRNP) of Lassa (LASV) Arenavirus: LASV Primary Screen - GLuc reporter signal (AID 1347082; calls by dose curve; tested in HEK293 reporter line; further: nearly all actives have a fitted effect of over 60% in size). In general terms: In qHTS, concentration-response curves come from the screen itself.
Experiment [2] can be described thus: qHTS for Inhibitors of the Functional Ribonucleoprotein Complex (vRNP) of Lymphocytic Choriomeningitis Arenaviruses (LCMV): Viability assay - alamar blue signal for LCMV Primary Screen (AID 1347085; calls by dose curve; tested in HEK293 reporter line; further: nearly all actives have a fitted effect of over 80% in size).
Experiment [3] addresses Nucleoprotein (Lymphocytic choriomeningitis virus (strain Armstrong)) (UniProt P09992). The experiment in a line: qHTS for Inhibitors of the Functional Ribonucleoprotein Complex (vRNP) of Lymphocytic Choriomeningitis Arenaviruses (LCMV): LCMV Primary Screen - GLuc reporter signal (AID 1347086). Further: nearly all actives have a fitted effect of over 70% in size.

Records with an inconclusive call do not appear. Active and inactive are the calls of the source. Unless noted, the call rests on the fitted dose curve.
Potency means the concentration at half of the fitted maximal effect.

Sequence of Nucleoprotein (Lymphocytic choriomeningitis virus (strain Armstrong)) (P09992 whole entry, looked up): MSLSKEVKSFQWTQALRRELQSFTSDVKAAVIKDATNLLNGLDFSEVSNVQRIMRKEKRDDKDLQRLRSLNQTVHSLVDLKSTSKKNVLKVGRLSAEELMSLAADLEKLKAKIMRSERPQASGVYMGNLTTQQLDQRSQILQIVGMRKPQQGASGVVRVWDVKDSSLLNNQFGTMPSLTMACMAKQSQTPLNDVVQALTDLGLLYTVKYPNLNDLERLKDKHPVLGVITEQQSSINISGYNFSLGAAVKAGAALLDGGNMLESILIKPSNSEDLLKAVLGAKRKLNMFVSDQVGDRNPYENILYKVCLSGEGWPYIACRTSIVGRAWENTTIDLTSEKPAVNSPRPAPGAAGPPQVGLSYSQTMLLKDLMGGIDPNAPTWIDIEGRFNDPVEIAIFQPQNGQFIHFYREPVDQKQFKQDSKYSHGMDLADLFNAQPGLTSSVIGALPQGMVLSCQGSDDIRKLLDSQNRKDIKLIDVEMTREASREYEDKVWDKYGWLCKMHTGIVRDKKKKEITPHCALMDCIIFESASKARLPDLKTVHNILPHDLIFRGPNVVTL

For the compound `CCCCOc1ccc(CC(=O)NO)cc1`, the Potency entry in experiment [1], in experiment [2] and in experiment [3] was “inactive” throughout.

As to `O=c1[nH]c(=O)n([C@H]2C[C@H](O)[C@@H](CO)O2)cc1C(F)(F)F`, the Potency entry in experiment [1] and in experiment [3] was “inactive” each time. Besides, in experiment [2], the Potency was 15.8 µM (active).

As for `CC[C@]12CCCN3CCc4c(n(c5ccccc45)C(=O)C1)[C@@H]32`, the Potency entry in experiment [1] is “inactive”. In addition, the Potency in experiment [3] is 7.08 µM (active).

Take `O=C(CCCN1CCN(c2ccc(F)cc2)CC1)NC1c2ccccc2CSc2ccccc21` (stereo not drawn): the Potency in experiment [1] is 24.3 µM (active). In addition, in experiment [2], the Potency result is “inactive”.

In the case of `Cc1c(C)n(CCN(C)C)c2ccc(C(=O)OCCN(C)C)cc12`, the Potency result in experiment [1] and in experiment [3] was “inactive” in each case.

For `CCO[C@@H]1O[C@H](C(COCc2ccccc2)OCc2ccccc2)[C@H](OCc2ccccc2)[C@H]1O` (stereo partly drawn), the Potency result in experiment [1], in experiment [2] and in experiment [3] was “inactive” each time.

In the case of `C#C[C@]1(O)CC[C@H]2[C@@H]3CCc4cc(O)ccc4[C@H]3CC[C@@]21C`, the Potency result in experiment [1] and in experiment [3] was “inactive” each time.

For `CN(C)CCN(Cc1ccc(Cl)cc1)c1ccccn1`, the Potency result in experiment [1], in experiment [2] and in experiment [3] was “inactive” in each case.

Turning to `Clc1ccc(Nc2nnc(Cc3ccncc3)c3ccccc23)cc1`, the Potency entry in experiment [1], in experiment [2] and in experiment [3] was “inactive” each time.

As for `O=C(Nc1ccc([N+](=O)[O-])cc1Cl)c1cc(Cl)ccc1O`, the Potency entry in experiment [1] and in experiment [2] was “inactive” in each case.

Take `COc1ccc(-c2nc3ccc(C4=NNC(=O)CC4C)cc3[nH]2)cc1` (stereo not drawn): the Potency result in experiment [1] and in experiment [3] was “inactive” throughout.

As for `CCOC(=O)Nc1ccc(NCc2ccc(F)cc2)nc1N`, the Potency result in experiment [1], in experiment [2] and in experiment [3] was “inactive” each time.

`CN1CCC(Nc2ncc3ncnc(Nc4ccc(F)c(Cl)c4)c3n2)CC1`: the Potency result in experiment [1], in experiment [2] and in experiment [3] was “inactive” throughout.
